Measurements from PubChem BioAssay (Tox21).
Inconclusive results are not listed. Activity calls are given as the source filed them. Calls follow the shape of the dose curve; as a rule, active = well fitted activation curve with a large enough effect in the signal ratio in the repeat runs, with a control signal flat (not every such curve was filed as active); inconclusive = weak or mixed curves; inactive = flat fitted curve, though single readings scatter; the % refers to the signal ratio.

Assay: qHTS assay for small molecule activators of the heat shock response signaling pathway (AID 743210)
Settings: HeLa HSE-bla reporter, beta-lactamase ratio, 5 h; series mostly up to 62.6 µM; activation: at the top concentration
Text: U.S. Tox21 Program National Center for Advancing Translational Sciences [NCATS] NIH Chemical Genomics Center [NCGC] U.S. Environmental Protection Agency [EPA] National Institutes of Environmental Health Sciences [NIEHS] National Toxicology Program [NTP] U.S. Food and Drug Administration [FDA] Tox21 Assay Overview: Various chemicals, environmental and physiological stress conditions may lead to the activation of heat shock response/ unfolded protein response (HSR/UPR). There are three heat shock transcription factors (HSFs) (HSF-1, -2, and -4) mediating transcriptional regulation of the human HSR. To identify the compounds that activate HSR signaling, HSE-bla HeLa cell line (Invitrogen, Carlsbad, CA, USA) containing a beta-lactamase reporter gene under the control of the heat shock response elements was used to screen the Tox21 10K compound library.
Tox21 Assay Protocol Summary: The CellSensor HSE-bla HeLa cells (Invitrogen, Carlsbad, CA, USA) were dispensed at 1500 cells/6uL/well into 1536-well black wall/clear bottom plates using a Multidrop combi (Thermo Fisher Scientific, Waltham, MA) dispenser. After the assay plates were incubated at 37 C and 5% CO2 overnight, 23 nL of compounds dissolved in DMSO, positive controls or DMSO only was transferred to the assay plate by a Pintool station (Kalypsys, San Diego, CA). The plates were incubated at 37 C for 5 h. After 1 uL of LiveBLAzerTM B/G FRET substrate was added using a Flying Reagent Dispenser (Beckman Coulter, Indianapolis, IN, USA), the plates were incubated at room temperature for 2.5 h, and fluorescence intensity was measured by an Envision plate reader (PerkinElmer, Shelton, CT).
% is scaled to controls: 0 for no effect and ±100 for the full control effect.

Structure (SMILES) | activation
COc1ccc2[nH]c(S(=O)Cc3ncc(C)c(OC)c3C)nc2n1 (stereo not given) | -1.3% (inactive)
NC(N)=N/N=C/c1c(Cl)cccc1Cl | -0.0582% (inactive)
CCCc1ccccc1 | 0.0276% (inactive)
c1ccc(-c2nc[nH]c2-c2ccccc2)cc1 | -1.06% (inactive)
CCOC(=O)C1=NN(c2ccccc2)C(=O)C1 | 0.657% (inactive)
CC(=O)/C(C)=C/C1C(C)=CCCC1(C)C (stereo not given) | -0.331% (inactive)
O=C1CCCCCO1 | 0.472% [at 81.1 µM] (inactive)
Cc1ccc(C(=O)C(C)CN2CCCCC2)cc1 (stereo not given) | -0.3% (inactive)
O=C(c1ccc(O)cc1)c1ccc(O)cc1 | 1.19% (inactive)
CC(C)CC=O | -0.524% (inactive)
Cl/C(=C\n1cncn1)c1ccc(Cl)cc1Cl | -0.146% (inactive)
CCN(CC)CCOc1ccc2c(c1)C(=O)c1cc(OCCN(CC)CC)ccc1-2 | 0.342% (inactive)
CC(C)(C)C1CCCCC1O (stereo not given) | 0.429% (inactive)
CC(C)(C)C(=O)OCOP(=O)(COCCn1cnc2c(N)ncnc21)OCOC(=O)C(C)(C)C | 0.179% (inactive)
CCCCCCOC(=O)CCC | -0.118% (inactive)
CC[C@]12CCCN3CCc4c(n(c5ccccc45)C(=O)C1)[C@@H]32 | -0.375% (inactive)
CC(=O)c1c(C)c([N+](=O)[O-])c(C(C)(C)C)c([N+](=O)[O-])c1C | 0.686% (inactive)
CC(=O)OCCc1ccccc1 | -1.43% (inactive)
CCCCCCCCC(CO)CCCCCC (stereo not given) | 0.331% (inactive)
COc1ccc([C@@H]2Sc3ccccc3N(CCN(C)C)C(=O)[C@@H]2OC(C)=O)cc1 | -0.524% (inactive)

Structure (SMILES) | activation
O=[N+]([O-])c1cccc(Cl)c1Cl | 0.0744% (inactive)
COCCO | -1.05% (inactive)
CCN(CC)C(C)CN1c2ccccc2Sc2ccccc21 (stereo not given) | -0.129% (inactive)
CCCCCCCCCCCCCCC1CO1 (stereo not given) | 0.0585% (inactive)
NCCCN(CCO)CCO | 0.486% (inactive)
COc1ccc(C(C)=O)cc1 | -0.0276% [at 81.1 µM] (inactive)
CC[C@H](C)[C@@H](C(=O)O)n1sc2ccccc2c1=O | 0.8% (inactive)
CC(C(=O)O)c1ccc(C(=O)c2ccccc2)s1 (stereo not given) | -0.348% (inactive)
Oc1ccc(Sc2ccc(O)cc2)cc1 | 0.496% (inactive)
O=C(Nc1ccccc1)OCC(CN1CCCCC1)OC(=O)Nc1ccccc1 (stereo not given) | 0.482% (inactive)
CC(C)(C)c1cc(O)c(C(C)(C)C)cc1O | 6.88% (inactive)
CNCC[C@@H](Oc1ccccc1C)c1ccccc1 | 2.79% (inactive)
CCC(=O)OC(C)(C)C1CC=C(C)CC1 (stereo not given) | -1.26% (inactive)
CN1CCN(C2=Nc3cc(Cl)ccc3Nc3ccccc32)CC1 | -0.306% (inactive)
COC(=O)CSc1cc(N=c2sc(=O)n3n2CCCC3)c(F)cc1Cl | -1.96% (inactive)
O=C1[C@H](CC[C@H](O)c2ccc(F)cc2)[C@@H](c2ccc(O)cc2)N1c1ccc(F)cc1 | 0.982% (inactive)
CC(=O)c1ccc2c(c1)[C@H](NC(=O)c1ccc(F)cc1)[C@@H](O)C(C)(C)O2 | -0.413% (inactive)
Cc1nc2ccccc2n1Cc1ccc(Cl)cc1 | -0.439% (inactive)
O=C(O)COC(=O)Cc1ccccc1Nc1c(Cl)cccc1Cl | 0.0891% (inactive)
CCOc1cc(OCC)c(C(=O)CCC(=O)O)cc1OCC | -0.699% (inactive)
